Measurements taken from PubChem BioAssay (NCI).
Compounds without any hit were thinned out: in the full panel of roughly 83,000, 20% have a hit.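 Activity criterion: percent growth below 10, measured after cells in 96-well plates were exposed to a single compound concentration for 48 hours.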 A number with no mark means an inactive call. The source made the active and inactive calls.

test system: OVCAR-4 ovarian; experiment: NCI-60 one-dose screen, 48 h (100 = growth as untreated, 0 = no growth, -100 = all killed); conditions: 10 µM unless noted
Procedure: Growth inhibition of the OVCAR-4 human tumor cell line is measured as a screen for anti-cancer activity. Cells are grown in 96 well plates and exposed to the test compound for 48 hours. Compounds are tested at a single concentration, which is 10^-5 M for most compounds. The reported endpoint is percent growth (GI% or GIPRCNT), where numbers from 0 - 100% represent growth inhibition, and numbers from -100% - 0 represent cell death. For example, a value of 40 represents 60% growth inhibition. A value of 0 means no net growth occurred over the course of the experiment. A value of -40 indicates 40% of cells at the beginning of the experiment died by the end of the experiment. A value of -100 means all cells are dead at the end of the experiment.
NCI-60 Human Tumor Cell Lines Screen was performed using the standard one-dose NCI protocol, which is described in more detail at https://dtp.cancer.gov/discovery_development/nci-60/default.htm.
Compounds with GIPRCNT values below 10 were considered active. Activity score was based on GIPRCNT using the following formula: […]
Score is 0 for GIPRCNT values of 100 or above, 50 for GIPRCNT values of 0, and 100 for GIPRCNT values of -100.

Row | Compound | growth
1 | O=C1/C(=C/N2N=C(c3ccc(Cl)cc3)CC2c2ccccc2O)SC(=S)N1c1cccc(C(F)(F)F)c1 (stereo not given) | 37%
2 | COc1cccc(N2CCN(c3ncnc4cc[nH]c34)CC2)c1 | 69.2%
3 | COc1cccc(C2C(C#N)=C(N)Oc3cc4c(cc32)OCO4)c1 (stereo not given) | 40.5%
4 | Oc1c(C(Nc2ccccc2Br)c2ccccc2)ccc2cccnc12 (stereo not given) | 31.4%
5 | O=C(O/C(=C/c1ccccc1)C(F)(F)F)c1ccccc1 | 103%
6 | Cc1cc(N)cc(C)c1-c1c(Br)cc(N)cc1Br | 61.9%
7 | O=C(c1ccccc1)C1OC1C(=O)c1ccccc1 (stereo not given) | 60.1%
8 | CCOC(=O)CCN(CCC(=O)OCC)c1ccccc1 | 113%
9 | O=C1/C=C/[C@@H](O)[C@@H]2C[C@@H](O)C[C@H]2/C=C/CCC[C@H]([C@@H](O)CO)O1 | 72.8%
10 | Clc1cc(Cl)cc(-c2cnc3nonc3n2)c1 | 85.5%
11 | CCN1C(=O)N(CC)C2C1NC(=O)N2/N=C/C=C/c1ccccc1 (stereo not given) | 64.4%
12 | Cc1nn(-c2ccccc2)c2nc3c(nc12)C1=NCCN1C(c1ccc(Cl)cc1)N3 (stereo not given) | 80.3%
13 | NC(N)=NC1CCCCC1 | 105%
14 | COc1cc(OC)cc(-c2ccc(-c3ccc(C(=N)N)s3)s2)c1 | -54.2% (active)
15 | COc1cc(Nc2ncccc2/C=C/C(=O)c2cc(OC)c(OC)c(OC)c2)cc(OC)c1OC | 83.1%
16 | CCCCCCCCCCCC1=NC(C)(C)CN1CCO | 72.6%
17 | O=C(CCl)N1c2ccccc2Oc2ccc3ccccc3c21 | 20.7%
18 | C#CCNc1nc(NCCNC(=O)CCl)nc(N(C)CCCCc2ccccc2)n1 | 96.6%
19 | CN1C(=O)C(C(=O)/C=C/c2ccccc2C(=O)O)C(=O)N(C)C1=O | 109%
20 | CCOC(=O)c1ccc2c(c1)nc(-c1ccc(Cl)cc1)n2-c1cc(C(C)(C)C)[nH]n1 | 63.5%

Row | Compound | growth
21 | c1ccc2c(N=NSc3ncnc4nc[nH]c34)c3ccccc3nc2c1 | -8.92% (active)
22 | COc1cc(C2CC(c3ccc(Cl)cc3)=NN2C(C)=O)ccc1Oc1ccnc2cc(Cl)ccc12 (stereo not given) | -23.8% (active)
23 | Cc1ccc(Nc2cccc3ccccc23)cc1 | 78.9%
24 | COc1ccc(C(=O)OC2C(OC3C(O)COC(O[C@H]4C[C@H]5[C@@H]6CC=C7C[C@@H](O)CC[C@]7(C)[C@H]6CC[C@]5(C)[C@H]4[C@H](C)C(=O)CCC(C)C)C3OC(C)=O)OCC(O)C2O)cc1 (stereo not given in full) | 52.1%
25 | CC1=C(/C=C/C(C)=C/C=C(C(=O)O)\C(C)=C\C(=O)O)C(C)(C)CCC1 | 115%
26 | C=CCCCCOc1cccc(/C=C2\N=C3SCCCN3C2=O)c1 | 87.6%
27 | CC(=O)OC[C@H]1O[C@@H](n2c(=O)cc(N)[nH]c2=O)C(OC(C)=O)[C@@H]1OC(C)=O (stereo not given in full) | 110%
28 | CC(=O)C1CCC2C3CC(C)=C4CC(O)CCC4(C)C3CCC12C (stereo not given) | 93.4%
29 | Cc1ccncc1NC=O | 108%
30 | COc1cccc(/C=N\Nc2ccc([N+](=O)[O-])cn2)c1O | 29.5%
31 | Cc1c2c(cc3c1[nH]c1ccccc13)C=NCC2 | 94%
32 | NS(=O)(=O)c1ccc(CCn2c(SCC(=O)N/N=C/c3ccccc3O)nc3ccccc3c2=O)cc1 | 83.3%
33 | COc1cc(CN2CCC(N3CCCC3=O)c3ccccc32)cc(OC)c1OC (stereo not given) | 41.3%
34 | CN(C)CCNC(=O)n1cc(-c2ccncc2)c(-c2cc(O)cc(Cl)c2)n1 | 118%
35 | COc1cc(C2CC(c3ccccc3)=NN2C=O)ccc1Oc1ccnc2cc(Cl)ccc12 (stereo not given) | 35%
36 | O=P(O)(O)C(O)(Cc1cccnc1)P(=O)(O)O | 86.9%
37 | O=C(N/N=C\c1cc(Br)ccc1O)c1ccncc1 | 36.8%
38 | CCNC(=O)c1ccc2c(c1)nc(-c1ccc(Cl)cc1)n2-c1cc(C(C)(C)C)[nH]n1 | 70.9%
39 | Cn1cnc([N+](=O)[O-])c1S(=O)(=O)Oc1ccccc1 | 112%
40 | CCCCOc1nc2ccc(C)cc2cc1/C=C/C(=O)/C=C(O)/C=C/c1cc2cc(C)ccc2nc1OCCCC | 116%
